Assay outcomes (PubChem BioAssay)
Only some compounds are listed: those with a hit (about 2.1% of all), similar ones and a draw of the others.
D2 ag-1: D2 dopamine receptor (human) agonism; P14416; HEK293 T-REx D2 cells, calcium flux agonist mode; activation, % at 2 µM; 340,000 compounds, 0.53% hits; AID 485358;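 active means activation over 3 SD above normal in the single-dose calcium agonist read, cut at about 30% in these data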; further: 0% is about no effect
Target sequence (P14416 whole entry, looked up): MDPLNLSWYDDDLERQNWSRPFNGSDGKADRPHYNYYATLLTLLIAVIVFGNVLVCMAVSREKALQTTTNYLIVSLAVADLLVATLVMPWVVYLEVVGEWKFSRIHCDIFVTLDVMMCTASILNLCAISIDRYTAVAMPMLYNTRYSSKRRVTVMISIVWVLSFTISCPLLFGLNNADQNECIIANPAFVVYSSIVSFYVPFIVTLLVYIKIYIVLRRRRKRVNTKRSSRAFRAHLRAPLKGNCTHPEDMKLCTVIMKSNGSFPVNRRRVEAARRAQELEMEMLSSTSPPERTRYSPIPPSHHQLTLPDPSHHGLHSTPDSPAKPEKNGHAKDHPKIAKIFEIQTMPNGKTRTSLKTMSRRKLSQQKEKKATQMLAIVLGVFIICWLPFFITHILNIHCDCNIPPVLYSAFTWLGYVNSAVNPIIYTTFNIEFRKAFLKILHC
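Tetracycline-induced HEK293 T-REx cells with force-coupled D2 receptor, plated overnight at 30 C, loaded with no-wash calcium dye. After a 10 s baseline, compound was pin-added and calcium flux read kinetically for 180 s; calcium rises flagged agonists.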
D2 PAM-1: positive allosteric modulators of human D2 dopamine receptor | P14416 | DiscoveRx D2 beta-arrestin cells, luminescence, 90 min; 100% = 57 uM dopamine signal | potentiation, % (no concentration beside the values) | 360,000 compounds, 0.23% hits | AID 624464; in the data active means potentiation above about 50%; inconclusive means mostly about 30% to 49%
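PathHunter D2 cells, attached overnight at 37 deg C, received compound in DMSO plus dopamine at EC20 (50 nM final) for 90 min at 37 deg C. Beta-arrestin recruitment was read as luminescence after 1 h with detection reagent at ambient temperature.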
D2 ag-2: activates the human D2 dopamine receptor; 360,000 compounds, 0.084% hits; activation, % (concentration not given with the values); DiscoveRx PathHunter D2 beta-arrestin, luminescence, 90 min; 100% = 57 uM dopamine signal; in the data active means activation above about 40%; inconclusive means between about 15% and that limit
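DiscoveRx PathHunter D2 beta-arrestin cells (2,100/well) attached overnight, then compound-stimulated 90 min at 37 C in HBSS/10 mM HEPES/0.1% Tween-20 buffer; beta-galactosidase complementation read by luminescence after 1 h at ambient temperature. Dopamine 57 uM final (EC100) as control.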
LDHA inh: blocks human lactate dehydrogenase A; P00338; purified LDHA, NADH/diaphorase-resazurin fluorescence; hits give low values; activity change, % (values are at about 110 or 230 µM); 480,000 compounds, 0.15% hits; in the data active means activity change below about -30%; inconclusive means mostly about -25% to -30%;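 further: plate controls were DMSO wells for no effect and wells without enzyme for full effect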
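Enzyme activity of human lactate dehydrogenase 5 (2 nM; 0.06 mM NADH, 0.2 mM pyruvate, 5 min, RT) is measured via a resazurin/diaphorase fluorescence readout of residual NADH.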
D2 PAM-2: positive allosteric modulators of human D2 dopamine receptor; 340,000 compounds, 0.34% hits; potentiation, % at 10 µM; P14416; HEK293 T-REx D2, calcium flux, EC20 dopamine potentiation; AID 485347;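 active means potentiation over 3 SD above the plate norm, cut at about 30% in these data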; further: 0% is about no effect
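Calcium flux readout, no-wash dye, 1 read/s. Inducible HEK293 Trex D2 line, overnight 30 C. Compound alone 180 s (agonist flags), then EC20 dopamine, another 180 s to score potentiation.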
D2 antag: D2 dopamine receptor (human) antagonism; HEK293 TREx D2 cells, calcium flux, dopamine EC80; inhibition, % at 10 µM; 340,000 compounds, 2% hits; AID 485344; in the data active means inhibition above about 30%; inactive means below that, where a call was filed; further: 0% is about no effect
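Calcium mobilization kinetics were recorded at 1 s intervals in tetracycline-induced HEK293 T-REx D2 cells, first for 180 s after compound addition and then 180 s after EC80 dopamine.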
An asterisk follows results filed as active; ? = inconclusive; · = no result shown.

SMILES	D2 ag-1	D2 PAM-1	D2 ag-2	LDHA inh	D2 PAM-2	D2 antag
CSc1ccc(Cl)c(C(=O)N2CCN(Cc3cc(=O)n4ccsc4n3)CC2)c1	·	·	·	-1	·	·
CCC(C)(C)c1cc(O)c(C(C)(C)CC)cc1O	·	·	·	38	·	·
COc1ccc(-c2noc(CN(C)S(=O)(=O)c3ccc(Cl)cc3)n2)cc1OC	1	10	2	0	45*	0
COc1ccc(C(C)C)cc1S(=O)(=O)NCc1ccccn1	0	0	-4	1	6	-12
COc1ccccc1-c1nnc(NC(=O)c2ccc(S(=O)(=O)N(C)C)cc2)o1	-1	-4	-2	4	3	-6
O=C1C=C(O)CC(c2ccc(Cl)cc2)C1 (stereo not drawn)	1	-21	-1	0	4	-8
COCCN1CC(O)=C(c2nc3ccccc3c(=O)[nH]2)C1=N	0	-1	-1	1	16	38*
Cc1cccc(NC(=O)CCSc2ccc(Cl)cc2)c1	·	·	·	8	·	·
CC(C)(C)c1ccc(C(=O)N/C(=C\c2ccco2)C(=O)O)cc1	1	-6	-2	-1	-1	18
COc1ccccc1C(=O)OC(c1ccc(NC(=O)c2ccc(OC(F)F)cc2)cc1)(C(F)(F)F)C(F)(F)F	·	·	·	19	·	·
O=C(CN1CCN(Cc2ccccc2)CC1)N1CCCc2ccccc21	-1	-23	-7	?	-17	32*
COc1ccccc1NS(=O)(=O)c1cc(C(=O)NCC(c2ccco2)N2CCCCC2)ccc1C (stereo not drawn)	·	-39	-1	-3	·	·
CN(C)[C@@H]1CCC[C@H]1OC(=O)C(c1ccccc1)c1ccccc1	0	-34	-2	-4	-25	47*
COc1ccc(C2CC(c3cccs3)=NN2c2ccc(C=O)cc2)cc1 (stereo not drawn)	31*	3	-5	-7	-7	-3
COc1ccc(/C(N)=N/OC(=O)c2cccs2)cc1OC	0	71*	42*	-5	5	2
O=C(Cn1c(=O)[nH]c2ccccc2c1=O)N1CCN(c2ccccc2)CC1	·	·	·	-1	·	·
Cc1cc(Br)ccc1NC(=O)CNC(=O)COc1ccccc1C	0	-13	-5	-7	-14	32*
Cc1ccc(C)c(/C=C/c2onc(C)c2S(=O)(=O)N2CCCC(C(=O)NC3CCCC3)C2)c1 (stereo not drawn)	·	·	·	0	·	·
COC(=O)Nc1nnc(/C=C/c2ccc(OC)cc2)s1	2	9	3	-6	1	31*
Cc1cc(=O)oc2c(C)c(OCC(=O)Nc3cccnc3)ccc12	0	0	3	-6	-3	36*
Brc1ccc(Oc2ccc3nnnn3n2)cc1	·	·	·	-7	·	·
COc1cc(-c2nc(C(=O)NC3CCN(Cc4ccccc4)CC3)cc3c2[nH]c2ccccc23)cc(OC)c1OC	0	-90	-6	-9	-24	74*
O=C(Nc1cccc(NC(=O)c2ccc([N+](=O)[O-])o2)c1)c1ccco1	0	3	?	10	-18	7
Cc1ccc(NC(=O)C(=O)c2c(C)[nH]c3ccccc23)cc1	·	·	·	27	·	·
CC(C)Cn1c(SCc2nc3ccccc3c(=O)[nH]2)nc2ccccc2c1=O	0	4	-3	-7	36*	-5
CCCN(CC(=O)Nc1ccccc1C)C(=O)c1ccc(S(=O)(=O)N2CCCC2)cc1	1	-1	1	-8	-5	30*
COc1cc(OC)c(OC)cc1/C=C/C(=O)c1sc(-c2ccc(O)cc2)nc1C	·	·	·	49	·	·
CCC(CNc1cc(OC)cc2cccnc12)NC1CCCCC1 (stereo not drawn)	-1	-19	7	8	-18	47*
CCCCNC(=O)C(C#N)c1nc2ccccc2nc1N1CCN(c2ccc(F)cc2)CC1 (stereo not drawn)	·	·	·	-1	·	·
